Measured values as given in PubChem BioAssay (NCI).
About 83,000 compounds went through this panel and 20% of them were active in at least one assay; those are over-represented in the sample as a whole.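 In brief: 96-well plates, 48 h treatment, single concentration, percent growth endpoint.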 A number with no mark means an inactive call. Activity calls are given as the source filed them. How the source made its calls: active means growth percent below 10; inactive means the rest.

Test system: MDA-MB-468 breast
Test: NCI-60 one-dose screen, 48 h (100 = growth as untreated, 0 = no growth, -100 = all killed)
Conditions: 10 µM unless noted

Row | SMILES | growth
1 | CCCCCC(=O)N1c2ccccc2NC2=C(C(=O)CC(c3ccc(OC)c(OC)c3)C2)C1c1ccc(C(F)(F)F)cc1 (stereo not given) | 14.2%
2 | CN1CCN(CC(=O)N(C)c2ccc(N=C(c3ccccc3)c3c(O)[nH]c4ccc([N+](=O)[O-])cc34)cc2)CC1 | 87.8%
3 | COc1ccc(-c2nnc(SCc3ccc(O)c4ncccc34)o2)cc1 | 51.2%
4 | O=C(CSc1nc2ccc([N+](=O)[O-])cc2[nH]1)Nc1cccc(C(F)(F)F)c1 | -8.14% (active)
5 | CNC(=O)c1c(NC(=O)c2ccc(C(C)(C)C)cc2)sc2c1CCC(=O)C2 | 3.25% (active)
6 | C=C[C@H]1C[C@@H]2C[C@@H]3[C@H]4C/C=C\C(=O)NCCCC5NC(=O)C(=C(O)/C=C/[C@@H]4CC(=O)[C@H]3[C@@H]2[C@H]1C)C5=O (stereo not given in full) | -29.9% (active)
7 | COc1cccc(-c2nn(-c3ccccc3)cc2-c2ccnc(N3CCN(C(=O)Nc4ccc(F)cc4)CC3)c2)c1 | 51.6%
8 | Cc1ccc(NC(=S)N2CCOCC2)cc1C | 83.5%
9 | COc1ccc(C(C)C=O)cc1 (stereo not given) | 134%
10 | CCOC(=O)C(C#N)Cc1ccccc1 (stereo not given) | 115%
11 | COc1cc(/C=C\c2cc(OC)c(OC)c(OC)c2)cc(N/C=C\C(=O)c2c[nH]c3ccccc23)c1OC | -55.8% (active)
12 | CCc1cccc2c1S/C(=C/c1ccc(OC)cc1)C2=O | 27.3%
13 | Br/C(=N\Nc1nn[nH]n1)c1ccccc1 | 104%
14 | COc1cc2c(cc1OC)-c1ccc3cc4c(cc3c1N(CCCN1CCCCC1)C2)OCO4 | 56.5%
15 | Nc1ccc(C2=NN(c3ccccc3)C(c3ccc(Cl)cc3)C2)cc1 (stereo not given) | 62.6%
16 | O=C1CSC(=S)N1Cc1cccnc1 | 47.6%
17 | CCC(C)CC(N)O (stereo not given) | 94.1%
18 | O=C1/C(=C/c2cccc(F)c2)CN(C(=O)C(Cl)Cl)C/C1=C\c1cccc(F)c1 | -47.4% (active)
19 | Cc1cc(C)c(C=O)c(C)c1 | 94.1%
20 | CN1CCC(c2ccccc2)(c2ccccc2)C(=O)C1 | -11.8% (active)

Row | SMILES | growth
21 | CCCCC(O)(c1ccc(Cl)cc1)C(CN1CCOCC1)c1ccc(Cl)cc1 (stereo not given) | 24.7%
22 | Nc1ncnc2c1N=C(c1ccc(Br)cc1)CC(c1cccc(Nc3ccnc4cc(C(F)(F)F)ccc34)c1)N2 (stereo not given) | 60.7%
23 | CCCCCCCCCCCC[n+]1ccc(C(N)=O)cc1 | -42.1% (active)
24 | CC(C)(C)CC(C)(C)c1ccc(OCCOCC[N+](C)(C)CC(=O)[O-])cc1 | 108%
25 | C#CCn1cc(C=C2C(=O)NC(=O)NC2=O)c2cc(Cl)ccc21 | 41.9%
26 | N#C/C(=C\c1ccc(Br)cc1)n1nnc2ccc(F)cc21 | -9.09% (active)
27 | CC[n+]1ccc2c(c1)C(=O)c1nccc3c1c-2nc1ccccc13 | -52.3% (active)
28 | O=c1c(O)cccn1CCCNCCCN(CCCn1cccc(O)c1=O)CCCn1cccc(O)c1=O | 109%
29 | Nc1ccc2c(O)cc(S(=O)(=O)O)cc2c1 | 110%
30 | CCCOC(=O)C1c2cc3c(cc2CC(C)C1C(=O)OCCC)OCO3 (stereo not given) | 102%
31 | COc1ccc(S(=O)(=O)Nc2cc(/C=C\c3cc(OC)c(OC)c(OC)c3)ccc2OC)cc1 | 7.65% (active)
32 | CC(=O)N1N=C(c2ccc(Nc3nc(Nc4ccc(F)cc4)nc(Nc4ccc(Cl)cc4)n3)cc2)CC1c1ccc(Cl)cc1 (stereo not given) | 104%
33 | Cc1cccc(Cl)c1N | 110%
34 | COC(=O)[C@H](C)NC(=O)c1ccc(NC(=O)c2[nH]c(C)c(Cl)c2Cl)c(OCCN)c1 | 107%
35 | COc1ccc2c(c1)c(-c1nc(-c3c[nH]c4c(Cl)nccc34)cs1)cn2C | -23% (active)
36 | COc1cc(/C=C/C(=O)c2ccc(-n3cc(CN4CCN(c5cc6c(cc5F)c(=O)c(C(=O)O)cn6C5CC5)CC4)nn3)cc2)ccc1O | 64.8%
37 | O=c1oc2c(cnc3ccccc32)cc1-c1ccsc1 | 85.5%
38 | C=C(C)[C@@H]1CC[C@]2(C(=O)OC)CC[C@]3(C)[C@H](CC[C@@H]4[C@@]5(C)C/C(=C/c6cccc(I)c6)C(=O)C(C)(C)[C@@H]5CC[C@]43C)[C@@H]12 | 86.7%
39 | O=C(N[C@@H]1CCCc2ccccc21)[C@H](CCC(=O)N1CCN(C2CCCCC2)CC1)N1C(=O)[C@@H](N2C(=O)OC[C@@H]2c2ccccc2)[C@H]1/C=C/c1ccccc1 | -34.6% (active)
40 | COc1ccc(CN2c3ccccc3Sc3ccccc32)c(F)c1 | 2.44% (active)
